Results as given in PubChem BioAssay (NCATS).
Results filed as inconclusive are left out. Calls of active or inactive are those of the source. Calls follow the shape of the dose curve; as a rule, active = well fitted curve in the direction sought with a large enough effect; inconclusive = small, poorly fitted or top-dose-only effect, or another doubt; inactive = no such curve, though single readings can be large; an effect the other way counts as inactive or inconclusive.

Columns and labels:
MKL-1 = assay: qHTS assay to identify novel small-molecules to repurpose for Merkel cell carcinoma treatment (AID 1296009); details: MCC and control cell lines, CellTiter-Glo viability, 72 h; series mostly up to 46 µM; also: nearly all actives have a fitted effect of over 60% in size
Method in brief: (§1)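 Cell viability measured by CellTiter-Glo following 72 hr compound treatment at 37 degree celsius, with NPC and MIPE libraries tested in 8- and 11-point concentration series.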

MKL-2 = assay: as above; details: MCC and control cell lines, CellTiter-Glo viability, 72 h; series mostly up to 46 µM
Method in brief: as §1

NIH3T3 = assay: as above; details: MCC and control cell lines, CellTiter-Glo viability, 72 h; at 44.8 µM (top of the series) unless noted
Method in brief: as §1

UISO = assay: as above; details: MCC and control cell lines, CellTiter-Glo viability, 72 h; series mostly up to 46 µM
Method in brief: as §1

WaGa = assay: as above; details: MCC and control cell lines, CellTiter-Glo viability, 72 h; series mostly up to 46 µM
Method in brief: as §1

C33A = assay: Primary qHTS to identify gynecologic anti-cancer compounds using libraries of approved drugs and bioactive compounds (AID 1345084); details: Gynecologic cancer cell panel viability, ATPlite luminescence, 48 h; series mostly up to 57.5 µM; also: nearly all actives have a fitted effect of over 55% in size
Method in brief: (§2)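 Cell viability after 48 h drug treatment, ATPlite luminescence readout; five doses.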

CASKI = assay: as above; details: Gynecologic cancer cell panel viability, ATPlite luminescence, 48 h; series mostly up to 57.5 µM
Method in brief: as §2

Es-2 = assay: as above; details: Gynecologic cancer cell panel viability, ATPlite luminescence, 48 h; series mostly up to 57.5 µM
Method in brief: as §2

HeLa = assay: as above; details: Gynecologic cancer cell panel viability, ATPlite luminescence, 48 h; series mostly up to 57.5 µM
Method in brief: as §2

Hek293T = assay: as above; details: Gynecologic cancer cell panel viability, ATPlite luminescence, 48 h, control line for the selectivity index; series mostly up to 57.5 µM
Method in brief: as §2

JEG-3 = assay: as above; details: Gynecologic cancer cell panel viability, ATPlite luminescence, 48 h; series mostly up to 57.5 µM
Method in brief: as §2

OV90 = assay: as above; details: Gynecologic cancer cell panel viability, ATPlite luminescence, 48 h; series mostly up to 57.5 µM
Method in brief: as §2

PA-1 = assay: as above; details: Gynecologic cancer cell panel viability, ATPlite luminescence, 48 h; series mostly up to 57.5 µM
Method in brief: as §2

SKOV3 = assay: as above; details: Gynecologic cancer cell panel viability, ATPlite luminescence, 48 h; series mostly up to 57.5 µM
Method in brief: as §2

Tov-21-G = assay: as above; details: Gynecologic cancer cell panel viability, ATPlite luminescence, 48 h; series mostly up to 57.5 µM
Method in brief: as §2

Tov112D = assay: as above; details: Gynecologic cancer cell panel viability, ATPlite luminescence, 48 h; series mostly up to 57.5 µM
Method in brief: as §2

[1] = Drug repurposing screens with cells derived from glioblastoma tumor samples (AID 1345199); details: GBM patient neurospheres viability, ATP luminescence, 48 h; also: nearly all actives have a fitted effect of over 40% in size
Method in brief: (§3)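 Primary testing used CD133+ neurospheres from four GBM patients, seven concentrations, 48 h exposure and ATP-based viability; confirmation added three slower-growing patient lines.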

astro = assay: as above; details: viability, ATP luminescence, 48 h; series mostly up to 45.9 µM
Method in brief: as §3

CAOV3 = assay: Primary qHTS to identify gynecologic anti-cancer compounds using libraries of approved drugs and bioactive compounds (AID 1345084); details: Gynecologic cancer cell panel viability, ATPlite luminescence, 48 h; series mostly up to 57.5 µM; also: nearly all actives have a fitted effect of over 55% in size
Method in brief: as §2

[2] = at 45.9 µM (top of the series), tumour line B
[3] = at 45.9 µM (top of the series), tumour line D
[4] = at 46.1 µM (top of the series), tumour line C
% is scaled to controls: 0 for no effect and ±100 for the full control effect.

CCCNC(=O)NS(=O)(=O)c1ccc(Cl)cc1
inactive: Potency (MKL-1) | Potency (MKL-2) | outcome (NIH3T3) | Potency (UISO) | Potency (WaGa) | Potency (C33A) | Potency (CASKI) | Potency (Es-2) | Potency (HeLa) | Potency (Hek293T) | Potency (JEG-3) | Potency (OV90) | Potency (PA-1) | Potency (SKOV3) | Potency (Tov-21-G) | Potency (Tov112D) | activity, negative = cell killing [1, 2] -7.96% | activity, negative = cell killing [1, 3] 5.01% | activity, negative = cell killing ([1]; at 46 µM (top of the series), tumour line A) -11.4% | activity, negative = cell killing [1, 4] -13.2% | Potency (astro)

CON=C(C(=O)N[C@@H]1C(=O)N2C(C(=O)OCOC(=O)C(C)(C)C)=C(C=Cc3scnc3C)CS[C@H]12)c1csc(N)n1
inactive: Potency (MKL-1) | Potency (MKL-2) | outcome (NIH3T3) | Potency (UISO)

OC[C@H]1O[C@@H](n2cnc3c2NC=NC[C@@H]3O)C[C@H]1O
inactive: Potency (MKL-1) | Potency (MKL-2) | outcome (NIH3T3) | Potency (UISO) | Potency (WaGa)

Cn1c(N2CCCCS2(=O)=O)nc(C(=O)NCc2ccc(F)cc2)c(O)c1=O
inactive: Potency (MKL-1) | Potency (MKL-2) | outcome (NIH3T3) | Potency (UISO) | Potency (WaGa) | Potency (C33A) | Potency (CASKI) | Potency (Es-2) | Potency (HeLa) | Potency (Hek293T) | Potency (JEG-3) | Potency (OV90) | Potency (PA-1) | Potency (SKOV3) | Potency (Tov-21-G) | Potency (Tov112D)

CCOC(=O)C1=C(N)Oc2ccc(Br)cc2C1C(C#N)C(=O)OCC (stereo not given)
inactive: Potency (MKL-1) | Potency (MKL-2) | outcome (NIH3T3) | Potency (UISO) | Potency (WaGa) | Potency (C33A) | Potency (CAOV3) | Potency (CASKI) | Potency (Es-2) | Potency (HeLa) | Potency (Hek293T) | Potency (JEG-3) | Potency (OV90) | Potency (PA-1) | Potency (SKOV3) | Potency (Tov-21-G) | Potency (Tov112D)

O=C1NCC2(CCN(CCc3ccccc3)CC2)O1
inactive: Potency (MKL-1) | Potency (MKL-2) | outcome (NIH3T3) | Potency (UISO) | Potency (WaGa) | Potency (C33A) | Potency (CAOV3) | Potency (CASKI) | Potency (Es-2) | Potency (HeLa) | Potency (Hek293T) | Potency (JEG-3) | Potency (OV90) | Potency (PA-1) | Potency (SKOV3) | Potency (Tov-21-G) | Potency (Tov112D) | activity, negative = cell killing [1, 2] -4.5% | activity, negative = cell killing [1, 3] -9.33% | activity, negative = cell killing [1, 4] -12.7% | Potency (astro)

COc1cc(O)c2c(c1)C(=O)c1cc(C)cc(O)c1C2=O
inactive: Potency (MKL-1) | Potency (MKL-2) | outcome (NIH3T3) inactive [at 17.4 µM] | Potency (UISO) | Potency (WaGa)

CC[C@]1(O)C[C@@H]2CN(CCc3c([nH]c4ccccc34)[C@@](C(=O)OC)(c3cc4c(cc3OC)N(C=O)[C@@H]3C45CCN4CC=C[C@](CC)([C@H]45)[C@@H](OC(C)=O)[C@]3(O)C(=O)OC)C2)C1 (stereo not given in full)
inactive: Potency (MKL-1)

Cc1ccc([C@@H]2O[C@H](CO)[C@@H](O)[C@H](O)[C@@H]2O)cc1Cc1ccc(-c2ccc(F)cc2)s1
inactive: Potency (MKL-1) | Potency (MKL-2) | outcome (NIH3T3) | Potency (UISO) | Potency (WaGa)
